# Screening data (PubChem BioAssay)
# In the library only some 3.4% were active in any assay of this set; here they are far more common.
# GPR151 ag: activators of human GPR151, primary screen, cell-based, PathHunter beta-arrestin, luminescence; activation, % at 11.2 µM; AID 1508602, 2020; PathHunter beta-arrestin GPR151 cells; G-protein coupled receptor 151 (Homo sapiens), Q8TDV0; actives 1% (n = 650,000); in the data active means activation above about 4.9%;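 further: 0% = median of compound wells and 100% = cells with positive control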
# Target sequence (Q8TDV0 whole entry, looked up): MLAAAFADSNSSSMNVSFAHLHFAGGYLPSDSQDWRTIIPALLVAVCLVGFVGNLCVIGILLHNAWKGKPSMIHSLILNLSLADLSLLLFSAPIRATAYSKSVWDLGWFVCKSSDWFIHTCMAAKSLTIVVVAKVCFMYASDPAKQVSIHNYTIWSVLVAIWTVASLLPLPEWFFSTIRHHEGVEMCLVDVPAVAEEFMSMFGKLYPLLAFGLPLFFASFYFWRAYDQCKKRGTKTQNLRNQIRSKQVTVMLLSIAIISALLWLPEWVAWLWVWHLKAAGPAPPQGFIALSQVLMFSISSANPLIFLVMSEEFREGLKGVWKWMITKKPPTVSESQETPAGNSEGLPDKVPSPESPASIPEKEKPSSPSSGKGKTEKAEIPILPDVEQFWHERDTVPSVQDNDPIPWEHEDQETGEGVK
# MITF primary: MITF inhibitors, primary screen, biochemical, AlphaScreen, human; Microphthalmia-associated transcription factor (Homo sapiens), O75030; AlphaScreen MITF homodimerization, bead proximity signal; inhibition, % at 2.6 µM; actives 0.91% (n = 650,000); AID 1259374, 2018; in the data active means inhibition above about 50%;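 further: 0% = vehicle wells with protein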
# TEAD-YAP inh: TEAD-YAP interaction inhibition, primary screen, TEAD-YAP interaction inhibitor project, luminescence, HEK-TIYL cells; TEAD-Gal4/YAP UAS-luciferase luminescence; inhibition, % at 9.12 µM; actives 1.4% (n = 640,000); AID 1259422, 2018; in the data active means inhibition above about 32%;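 further: 0% = median of test compound wells and 100% = reference inhibitor wells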
# FBW7 act: FBW7 E3 ligase activators, primary screen, biochemical, AlphaScreen, human | F-box/WD repeat-containing protein 7 (Homo sapiens), Q969H0 | AlphaScreen FBW7–phospho-cyclin E peptide binding, activator screen | normalized activity (activation), % at 26.1 µM | actives 0.13% (n = 650,000) | AID 1259310, 2017; in the data active means normalized activity above about 1.9%;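 further: purified mutant Fbw7 with reduced substrate affinity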
# MITF confirm: MITF inhibitors, retest of hits, confirmation, biochemical, AlphaScreen, triplicate; AlphaScreen MITF homodimerization, biotin/His-MITF beads; actives 16% (n = 4,700); shares compounds with MITF primary; inhibition, % at 2.6 µM;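 active means inhibition above a cutoff derived from the DMSO control wells, cut at about 28% in these data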;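 further: 0% = MITF dimer wells with DMSO only; inhibitors lower the bead chemiluminescence by keeping MITF from dimerizing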
# AS interf DR: AlphaScreen optical interference compounds, dose response, counter-screen, biochemical, HTS; shares compounds with MITF primary; AlphaScreen optical interference counterscreen, cell-free; IC50, µM; actives 6% (n = 480); AID 1259373, 2018; call rule not given here
# AS interf ctr: AlphaScreen optical interference compounds, counter-screen for MITF inhibitor project, biochemical, triplicate. shares compounds with MITF primary. LysRS AlphaScreen counterscreen, signal interference. inhibition, % at 2.6 µM. actives 7.6% (n = 4,700);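 active means inhibition above a cutoff derived from the DMSO control wells, cut at about 30% in these data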
# Active calls of the source: *; x = not tested or not shown.
SMILES,GPR151 ag,MITF primary,TEAD-YAP inh,FBW7 act,MITF confirm,AS interf ctr,others
CC(C)C[C@H]1NC(=O)[C@@H]2C[C@H](NCc3nc(-c4ccc(F)cc4)cs3)CN2C1=O,-1,-14,-2,0,x,x,
COc1cc(C=Nc2ccc(F)cc2)ccc1OC(C)=O,1,4,-4,0,x,x,
Cc1nc2nc[nH]n2c(=O)c1NS(=O)(=O)c1ccc2c(c1)n(C)c(=O)n2C,-1,64*,4,0,-3,-6,
CC1(C)CC(=O)N(CC(=O)N2CCCCCC2)c2ccccc2S1,4,5,-4,0,x,x,
CCCNS(=O)(=O)c1ccc(OCC(=O)NCc2ccncc2)cc1,0,12,3,0,x,x,
COC(=O)CN1C(c2ccc(Br)cc2)=Nc2ccc(Br)cc2C1c1ccccc1 (stereo not given),0,22,6,0,x,x,
O=C(CN(c1ccccc1)S(=O)(=O)c1ccccc1)N1CCN(c2ccccc2)CC1,1,10,3,0,x,x,
O=C(Nc1ccc(-c2cn[nH]c2)c(C(F)(F)F)c1)C1COc2ccccc2O1 (stereo not given),0,61*,-37,1,37*,3,AS interf DR=>6.5
CSc1cccc(C(=O)N(CCn2cccn2)c2nc3c(C)cc(C)cc3s2)c1,0,95*,-7,0,-14,-5,
CCOC(=O)C1CCCN(Cc2c(F)cccc2Cl)C1 (stereo not given),1,54*,0,0,-14,-5,
COc1ccccc1NC(=O)CC(NCc1ccccn1)C(=O)O (stereo not given),1,100*,-6,0,106*,100*,
CCNC(=S)N1CCN(c2ccccc2OC)CC1,1,-9,1,0,x,x,
CCN(CCN(C)C)Cc1cccc(OCc2ccccc2)c1,0,61*,6,0,-10,-4,
CC(=O)c1ccc(F)c(-c2cc(C)cc3c2OC(CNC(=O)c2ocnc2C)C3)c1 (stereo not given),-1,-5,-5,0,x,x,
CCOc1ccc(CNC(=O)c2ccc(NC(=O)C3=C(C)OCCS3)cc2Cl)cc1,1,2,12,0,x,x,
COc1cc(/C=C2\C(=O)NC(=O)N(C)C2=O)cc(OC)c1O,2,12,7,-1,x,x,
Cc1cc(C(C)(C)C)ccc1OCCn1ccnc1,-2,70*,1,0,4,15,
COc1ccc(CN2CCN(C(=O)c3cccnc3)CC2)cc1Br,0,60*,9,0,-6,-9,
COc1ccc(OC)c(CN2CCN(Cc3ccco3)CC2)c1,1,79*,-4,0,10,13,
COCCCNCCCOc1ccc(C(C)(C)c2ccccc2)cc1,0,76*,5,0,2,5,
CN1C(=O)C(C)(C)c2cc(S(=O)(=O)N3CCN(c4ccc(Cl)cc4)CC3)ccc21,-1,43,3,0,x,x,
CN1CCN(CC(=O)c2cccs2)CC1,-1,34,-4,0,x,x,
O=C(CC(=O)c1ccco1)Nc1cc(Cl)ccc1Cl,-1,56*,-20,0,0,15,
Cc1cc(C)c(C#N)c(N2CCN(c3ccc(Cl)cc3)CC2)n1,0,-8,0,0,x,x,
O=C(O)c1nsnc1C(O)C(O)C(=O)O (stereo not given),-1,68*,-1,0,-7,1,
O=C(Nc1ccc([N+](=O)[O-])cc1Cl)c1cc2ncc(Br)cn2n1,-1,6,-4,0,x,x,
Cc1cc(=O)[nH]c(N/N=C/c2cccc(Cl)c2Cl)n1,-1,79*,1,1,-3,7,
Cn1c(=O)c2c(SCC(=O)Nc3nccs3)nc(-c3ccco3)nc2n(C)c1=O,0,16,0,0,x,x,
